From PubChem BioAssay AID588852 (The Scripps Research Institute Molecular Screening Center, 2011)
Out of some 360,000 compounds screened, about 4,600 (1.3%) were called active. The list comes from a sample in which actives are over-represented; it also holds similar structures and randomly drawn compounds. A number with no mark means an inactive call.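 Rule for the calls: active = percent inhibition above its own plate's cutoff, namely the mean of that plate's compound wells plus 3 SD; inactive = the rest.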

Biological target: Muscarinic acetylcholine receptor M1 (Homo sapiens) (UniProt P11229)
Sequence (P11229 whole entry, looked up): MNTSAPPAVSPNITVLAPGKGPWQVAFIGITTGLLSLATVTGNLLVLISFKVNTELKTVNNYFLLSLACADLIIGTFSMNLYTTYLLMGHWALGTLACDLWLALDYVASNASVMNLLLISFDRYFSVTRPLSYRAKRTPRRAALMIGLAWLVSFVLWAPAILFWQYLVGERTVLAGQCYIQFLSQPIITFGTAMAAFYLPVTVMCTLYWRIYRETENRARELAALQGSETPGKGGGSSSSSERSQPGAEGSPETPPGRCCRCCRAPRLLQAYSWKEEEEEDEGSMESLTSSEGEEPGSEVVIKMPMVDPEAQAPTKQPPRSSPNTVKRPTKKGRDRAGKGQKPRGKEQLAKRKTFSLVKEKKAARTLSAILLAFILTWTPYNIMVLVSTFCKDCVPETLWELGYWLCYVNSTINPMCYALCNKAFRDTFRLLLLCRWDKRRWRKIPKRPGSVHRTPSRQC
Assay: CHRM1 blockers of acetylcholine calcium response – CHO-K1 cells, Fluo-8 calcium fluorescence, 1536-well, primary screen (AID 588852);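 note: peak over basal fluorescence ratio during 140 s after agonist addition; 0% = ACh EC80 plus DMSO and 100% = DMSO alone without agonist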
Details: CHO-K1 hM1, Fluo-8 calcium fluorescence, ACh EC80 antagonist; at 3 µM; stronger effect = higher value

SMILES	inhibition
CCN(CC(=O)Nc1c(F)cccc1F)C(=O)Cc1cccs1	-16.3%
CCSc1nsc(NC(=O)Nc2cccc(C(C)=O)c2)n1	51.1% (active)
CN(Cc1ccc(F)cc1Cl)S(=O)(=O)c1cccs1	-6.7%
Cc1cc(=O)oc2cc(OCC3CC(c4ccccc4Cl)=NO3)ccc12 (stereo unspecified)	-6.21%
COc1ccccc1C(=O)Nc1ccnn1C1CCN(Cc2cnn(C)c2)CC1	-12.3%
CCc1cc2c(SCC(=O)Nc3ncc(Cl)c(C)c3Cl)ncnc2s1	3.21%
O=C1C=C(c2ccccc2)CCC1	6.35%
Cc1ccc(NC(=O)CN2CCc3ccccc3C2)cc1C	-11%
O=Cc1cn(CCOc2ccc(F)cc2)c2ccccc12	7.49%
CC(C)NC(=O)NCCCCCCS(C)=O (stereo unspecified)	-12%
CS(=O)(=O)c1ccccc1C(=O)Nc1ccc2sccc2c1	-10.3%
COc1ccccc1CN1CCN(Cc2cc(OC)c(OC)cc2OC)CC1	-21.9%
COc1ccc(OC)c(C(=O)NC2CCCc3c2cnn3-c2cc(C)cc(C)c2)c1 (stereo unspecified)	-5.27%
Cc1ccc(C(=O)Nc2ncccc2C)cc1S(=O)(=O)N1CCOCC1	-9.39%
COc1ccc(NC(=O)NC2CC3CCCC(C2)N3Cc2ccccc2)cc1 (stereo unspecified)	1.24%
CCCCC[C@H]1CN(C2CCCCC2)C(=O)[C@@H]1CC(=O)NCc1ccc(OC)cc1	-1.3%
COc1ccc(C(c2nnnn2C2CCCC2)N2CCN(C/C=C/c3ccccc3)CC2)cc1 (stereo unspecified)	48.7% (active)
NC(=O)c1nsc(C(=O)N(CC(=O)NCc2ccc(F)cc2)Cc2ccco2)c1N	-9.5%
N#C/C(=C/c1ccc(N2CCCCC2)o1)C(=O)NCCc1c[nH]c2ccccc12	44.3% (active)
CN(C)c1ccc(/C=C2\NC(=S)N(Cc3ccccc3)C2=O)cc1	68.3% (active)
CC(C)c1ccc2oc(=O)cc(CN3CCN(Cc4ccccc4)CC3)c2c1	-7.34%
CN1CCN(CCCNC(=O)c2ccc(/C=C3\Oc4ccccc4N(Cc4ccc(Cl)cc4)C3=O)cc2)CC1	53.5% (active)
C[C@H]([C@@H](O)[C@@H](O)[C@@H](C)C(C)(C)C)[C@H]1CC[C@H]2C3CC[C@H]4C[C@H](OS(=O)(=O)O)[C@@H](OS(=O)(=O)O)C[C@]4(C)[C@H]3CC[C@]12C (stereo partly specified)	-9.61%

SMILES	inhibition
CC(/C=C/c1ccccc1)=N\NC(=O)C1CC1(C)c1ccccc1 (stereo unspecified)	-3.18%
CCCCC(=O)NNC(=S)NC(=O)C(c1ccccc1)c1ccccc1	68.7% (active)
Cc1nc2ccccc2cc1OCc1ccc(F)cc1	18% (active)
COC(=O)c1ccc(NC(=O)CN(c2ccc(C)cc2)S(=O)(=O)c2c(C)n[nH]c2C)cc1	-8.36%
COc1ccc(C(CNC(=O)c2cccnc2SC)N2CCOCC2)cc1 (stereo unspecified)	-5.53%
CC(=O)Nc1cc(-c2ccccc2F)cn2c(-c3cccc(C(F)(F)F)c3)cnc12	-3.02%
CC(C)N(Cc1ccccc1)C(=O)COC(=O)c1ccccc1SCC(=O)N1CCCC1	32.7% (active)
OCCC1CN(Cc2ccc3nsnc3c2)CCN1C1CCCCC1 (stereo unspecified)	31.7% (active)
O=C(/C=C/[C@H]1O[C@@H](n2cnc3c(NC(=O)c4ccccc4)ncnc32)[C@H](O)[C@@H]1O)NCc1ccccc1	-2.88%
Cc1cccc(CSc2nc3c(c(=O)n2C)SCC3)c1	55.3% (active)
CN(C)C(=O)c1cccc(-c2cnc3sc(NCc4ccc5c(c4)OCO5)nn23)c1	-4.01%
CC(C)(C)c1ccc(CCC2OCC(CN3CCOCC3)O2)cc1 (stereo unspecified)	-5.48%
Cc1cccc(NC(=S)N2CCC(c3nc4ccccc4s3)CC2)c1	6.88%
O=C(O/N=C(/c1ccccc1)c1ccncc1)c1ccccc1[N+](=O)[O-]	0.78%
CSCCC(NC(=O)c1ccccc1)C(=O)N1CCN(Cc2ccc(Cl)cc2)CC1 (stereo unspecified)	31.4% (active)
COc1ccc(C(=O)NC2CC(C)(C)Cc3c2cnn3-c2ccccc2C)o1 (stereo unspecified)	0.26%
O=C1NC(O)CCN1C1CC(O)C(CO)O1 (stereo unspecified)	4.13%
O=C(Nc1c2c(nn1-c1ccccc1)CS(=O)(=O)C2)C1CCCC1	-10.8%
O=C(CS(=O)(=O)c1ccc(C(F)(F)F)cn1)NNC(=O)c1ccccc1	11.9%
Cc1cc(C)cc(C(=O)NCCN2CCOCC2)c1	-11.1%
COc1cccc(CNc2nc(NCc3ccccc3OC)nc3ccsc23)c1	24.1%
COc1ccc(C(C)(O)c2nc(-c3cc(F)cc(F)c3)cs2)cc1 (stereo unspecified)	-4.19%
CNS(=O)(=O)c1cnccc1N1CCN(c2cccc(C)c2)CC1	-21.3%
